Source: PubChem (several laboratories)
An excerpt weighted towards active compounds, which were near 2.8% of everything screened.
Smad3 FoxH1 inh = blocks human Smad3 binding to FoxH1 peptide; TR-FRET Smad3/Dy647-FoxH1 peptide binding, europium anti-His; inhibition, % at 25 µM; P84022; actives 0.29% (n = 88,000);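 active means compounds that reduce the energy-transfer binding signal between the protein and its labelled peptide by more than half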;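 further: 0% = Smad3 plus labelled peptide maximal FRET and 100% = peptide-only background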
ERb coact inh = ER-beta (human) coactivator binding inhibition. Q92731. TR-FRET ER-beta LBD / SRC1-Cy5 peptide binding; receptor agonist-loaded with 1 µM estradiol. inhibition, % at 25.6 µM. actives 1.3% (n = 86,000);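 active means compounds whose percent inhibition of the receptor-coactivator binding signal exceeds about 50% in the single-dose screen, limit read from the data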;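 further: 0% = receptor plus peptide wells without compound and 100% = peptide-only wells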
Target sequence (Q92731 whole entry, looked up, the tested form may be a part): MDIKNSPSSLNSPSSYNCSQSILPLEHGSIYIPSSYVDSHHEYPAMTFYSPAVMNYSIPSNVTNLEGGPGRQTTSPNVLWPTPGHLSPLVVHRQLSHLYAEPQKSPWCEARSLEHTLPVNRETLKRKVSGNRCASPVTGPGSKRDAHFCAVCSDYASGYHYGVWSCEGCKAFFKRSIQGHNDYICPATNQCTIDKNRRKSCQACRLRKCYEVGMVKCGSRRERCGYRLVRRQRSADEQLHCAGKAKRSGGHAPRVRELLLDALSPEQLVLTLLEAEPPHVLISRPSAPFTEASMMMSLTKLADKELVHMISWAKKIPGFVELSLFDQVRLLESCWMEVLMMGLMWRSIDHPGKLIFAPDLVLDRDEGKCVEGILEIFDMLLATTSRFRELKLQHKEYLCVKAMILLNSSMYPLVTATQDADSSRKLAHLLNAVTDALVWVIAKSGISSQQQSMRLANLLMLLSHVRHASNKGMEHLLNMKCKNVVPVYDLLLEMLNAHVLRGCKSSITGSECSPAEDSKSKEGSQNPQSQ
MRP resist rev = compounds reversing MRP-mediated drug resistance. H69AR cells + 2 uM doxorubicin, CellTiter-Glo, 72 h. differential viability (reversal), % at 10 µM. actives 0.04% (n = 85,000);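 active means viability drop by adding the cancer drug above about 55%, with treated viability meeting a 40% cutoff, limit read from the data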;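 further: viability without doxorubicin minus viability with 2 µM doxorubicin for each compound; larger differential means the compound sensitizes cells more to doxorubicin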
ERa SRC1 inh = ER-alpha (human) coactivator binding inhibition | TR-FRET ER-alpha LBD / SRC-1 peptide, estradiol-bound | inhibition, % at 25.6 µM | actives 1.7% (n = 86,000) | AID 629; in the data active means inhibition above about 50%;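 further: 0% = receptor plus peptide control and 100% = peptide only without receptor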
ERa SRC1 pot = ER-alpha (human) coactivator binding potentiation; P03372; TR-FRET ERalpha-LBD/SRC-Cy5 coactivator binding, 2 h; 100 = basal binding, no effect; coactivator binding (% of control), % at 25.6 µM; actives 1.3% (n = 86,000); in the data active means activity above about 200%;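 further: binding measured in presence of low estradiol as agonist stimulus; 0% = peptide alone without receptor and 100% = receptor with peptide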
MRP-1 activ = MRP-1 activation | H69AR cells + doxorubicin, viability rescue, CellTiter-Glo | viability increase, % at 10 µM | actives 0.61% (n = 140,000) | AID 799;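 active means viability gain under doxorubicin at or above a set limit, the compound median plus 3 SD, cut at about 4.7% in these data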;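 further: MRP-1 overexpressing cells given doxorubicin 25 µM after compound pretreatment; 18-22 h compound pretreatment then 72 h with doxorubicin before readout; 0% = doxorubicin-only wells and 100% = vehicle-treated cells without doxorubicin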
* marks the source's active call; other numbers are inactive results; . = no result given; [ ] = another dose, or the depositor's remark.

SMILES | Smad3 FoxH1 inh | ERb coact inh | MRP resist rev | ERa SRC1 inh | ERa SRC1 pot | MRP-1 activ
Oc1ccccc1-c1nnc(SCCN2CCOCC2)n1Cc1ccccc1 | 14 | 59* | -12 | 26 | 86 | -6
CN(Cc1cc(=O)n2ccsc2n1)c1ccccc1 | . | . | . | . | . | 1
O=C(NS(=O)(=O)c1ccc2c(c1)OCCO2)c1ccccc1 | 12 | 3 | -1 | 28 | 105 | -1
COc1cc(C)cc2c(-c3c(O)cc(O)c4c3C[C@H](C)N[C@@H]4C)cc(-c3cc(-c4c(O)cc(O)c5c4C[C@H](C)N[C@@H]5C)c4cc(C)cc(OC)c4c3O)c(O)c12 | 4 | . | . | . | . | .
NC(=O)C1(N2CCCCC2)CCN(C(=O)c2cccn3c(=O)c4cc(Cl)ccc4nc23)CC1 | 2 | -1 | 11 | 5 | 107 | 5.6*
N#Cc1nc(COc2ccc(F)cc2)oc1NCCN1CCOCC1 | 10 | -21 | 17 | -10 | 152 | -1
COc1ccc(-c2ocnc2C(=O)Nc2ccccc2N2CCCCC2)cc1 | 4 | -23 | -13 | -35 | 108 | 7.2*
CC(CCN)(CCN)[N+](=O)[O-] | -13 | . | . | . | . | .
CCC(=O)NCCn1c(C)cc2ccccc21 | -1 | -2 | -19 | -5 | 80 | 0
COc1ccc(C(=O)NC(=S)NC2CCSC2=O)cc1 (stereo not given) | . | . | . | . | . | 3
Cc1ccc(O)c(Sc2cc(C)ccc2O)c1 | -4 | -7 | -15 | -7 | 77 | -5
Cc1ccc(/C=C2\SC(=S)N(CCCC(=O)Nc3nccs3)C2=O)cc1 | . | . | . | . | . | 5.3*
O=C(CC12CC3CC(CC(C3)C1)C2)N1CCN(S(=O)(=O)c2cccs2)CC1 | . | . | . | . | . | -2
COc1cc(NC(=O)c2cccs2)c(C(=O)OCC(=O)NC(C)c2ccccc2)cc1OC (stereo not given) | . | . | . | . | . | -2
O=C(C1COc2ccccc2O1)N1CCc2ccccc21 (stereo not given) | 12 | 34 | -2 | 21 | 345*[fluorescence artefact?] | 0
CCSc1nnc(NC(=O)C2Cc3ccccc3CN2C(=O)c2ccco2)s1 (stereo not given) | 9 | 43 | 11 | 53* | 128 | -2
C=CCn1c(SCC(=O)Nc2cc(C)on2)nc2sc(C)c(C)c2c1=O | -6 | 7 | 13 | 0 | 116 | -5
CCOC(=O)CC1=C(C(=O)OCC)C(c2ccc(C)o2)C(C#N)=C(N)O1 (stereo not given) | -5 | -3 | 5 | -3 | 127 | -2
CC(CCc1ccccc1)NC(=O)C(Cc1ccccc1)NS(=O)(=O)c1cccs1 (stereo not given) | -2 | -1 | -31 | -8 | 105 | 0
CCc1cc2c(=O)c(-c3ccc4c(c3)OCCO4)coc2cc1OC(=O)c1ccco1 | 4 | 58*[fluorescence artefact?] | -13 | 70*[fluorescence artefact?] | 213*[fluorescence artefact?] | -1
COc1ccccc1NC(=O)Cn1nnc(-c2ccccc2NC(=O)c2cccs2)n1 | 13 | -5 | -2 | -15 | 339*[fluorescence artefact?] | -2
Cc1ccc(-c2nnc3n2N=C(c2ccc(Br)cc2)CS3)cc1 | 9 | 30 | -7 | 66* | 95 | -2
CC1(C)N=C(N)N=C(N)N1c1cccc(CSc2ccccc2)c1 | -11 | . | . | . | . | .
COc1ccc(/C=N/Nc2ncc(-c3ccccc3)cn2)c(OC)c1 | 18 | 27 | -29 | 38 | 422*[fluorescence artefact?] | -2
CC(/C=C1\SC(=O)N(CC(=O)Nc2ccc(O)cc2)C1=O)=C\c1ccccc1 | . | . | . | . | . | 8.7*
SMILES | Smad3 FoxH1 inh | ERb coact inh | MRP resist rev | ERa SRC1 inh | ERa SRC1 pot | MRP-1 activ
C[C@H](OP(=O)(O)O)[C@H](N)C(=O)O | 3 | . | . | . | . | .
Cc1ccc(Cn2c(SCC(=O)N/N=C/c3ccc(C)o3)nc3ccccc32)cc1 | . | . | . | . | . | 4.7*
CCN1CCc2c(sc3c2c(NCc2ccco2)nc2nnnn23)C1 | -1 | 62*[fluorescence artefact?] | -19 | 85*[fluorescence artefact?] | 20 | -1
CCC(C(=O)NC1CCCCC1)n1c(SCc2cccc(F)c2)nc2ccncc21 (stereo not given) | . | . | . | . | . | -2
C[C@H](CCC(=O)NN)[C@@H]1CC[C@@H]2[C@H]3CC[C@H]4C[C@@H](O)CC[C@]4(C)[C@@H]3CC[C@]21C | 7 | . | . | . | . | .
CCCSc1nc2c(cnn2-c2ccccc2)c(=O)[nH]1 | -3 | 13 | 12 | -6 | 201* | 1
O=C(Cc1ccccc1F)Nc1cccc2cccnc12 | . | . | . | . | . | 5.9*
COC(=O)c1ccc(OC)c(CSc2nnc(COc3ccccc3)o2)c1 | -2 | -6 | 11 | -4 | 102 | 1
CCOc1ccc(-c2nc(C#N)c(NCC(C)C)o2)cc1 | 12 | -12 | 6 | -6 | 104 | 6.8*
